Results on 36 compounds are retold here after PubChem BioAssay AID493192 (National Center for Advancing Translational Sciences (NCATS), 2011).

Results filed as inconclusive are left out. Values without a mark were called inactive. Calls of active or inactive are those of the source. Calls come from the whole dose curve; as a rule, active = well fitted activation curve with a large enough effect; inconclusive = small, poorly fitted or top-dose-only effect; inactive = no such curve, though single readings can be large or run the other way.
Potency is the fitted concentration of half-maximal effect.

The nature of this experiment: qHTS Assay for Identifying a Potential Treatment of Ataxia-Telangiectasia: Hit Validation. For activity change, positive = activation: 0% is about no effect.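 Note: phospho-KAP1 level by AlphaLISA as a proxy for ATM-like kinase activity.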 The following applies: Ataxia-telangiectasia cell-based hit validation qHTS, in ATM-null A-T patient fibroblasts; series mostly up to 76.9 µM; activity change, positive = activation: at the top concentration. The method, boiled down:
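hTERT-immortalized A-T patient fibroblasts (F2112) were dosed at up to 76.7 uM final for 60 min at 37C. After a further 30 min incubation, cells were lysed, and phospho-KAP1 was detected by AlphaLISA after 6 hr at 25C.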
On the technique in general: Quantitative high-throughput screening tests each substance at several concentrations.
Turning to `O=C(CSc1nnc(CNC(=O)c2ccccc2)o1)NCCc1ccccc1`, the “activity change, positive = activation” value was 26.9%.

In the case of `Cc1ccc(C(C)C)c(OCCN2CCc3ccccc3C2)c1`, the Potency is 32.8 µM (active).

Take `CCn1c(N2CCN(CC(=O)c3c[nH]c4ccccc34)CC2)nc2c1c(=O)[nH]c(=O)n2C`: the “activity change, positive = activation” value is 37.8%.

Consider `COc1ccc(-n2c(=S)[nH]c3ccccc3c2=S)cc1`, for which the “activity change, positive = activation” value was -12.5%.

As to `COc1ccc2nc(C)cc(Nc3ccc(C(=O)O)cc3)c2c1`, the “activity change, positive = activation” value was 2.43%.

Regarding `Cc1nc(SCC(=O)Nc2cc(C(N)=O)cc(C(N)=O)c2)c2c(C)c(C)sc2n1`, the “activity change, positive = activation” value is 1.61%.

For the compound `Cc1cc(C)n2nc(C(=O)OCCOc3ccc(F)cc3)nc2n1`, the Potency was 58.2 µM (active).

For `Nc1ccc2ncccc2c1`, the “activity change, positive = activation” value is 12.2%.

As to `CCNC(=S)N(CCc1c(C)[nH]c2ccccc12)Cc1cccnc1`, the “activity change, positive = activation” value was -30.6%.

For `CCCN1CN(c2ccccc2)C(=S)N(c2ccccc2)C1`, the “activity change, positive = activation” value was 12.2%.

Regarding `CCOc1cccc(C(=O)Nc2ccccc2N2CCN(C(=O)C(C)C)CC2)c1`, the “activity change, positive = activation” value is -3.12%.

Turning to `O=C(c1nn2c(C(F)(F)F)cc(-c3ccc(F)cc3)nc2c1Cl)N1CCOCC1`, the “activity change, positive = activation” value was 6.99%.

In the case of `CN(C)Cc1ccc(F)cc1Sc1cc(Cl)ccc1Cl`, the “activity change, positive = activation” value is -6.02%.

As to `COc1ccc(CCNC2=NCCS2)cc1OC`, the “activity change, positive = activation” value was -5.56%.

Take `CCN(CC)S(=O)(=O)c1ccc(Cl)c(NC(=O)CCCCl)c1`: the “activity change, positive = activation” value was 6.64%.

As to `CC(C)(C)NC(=O)c1cccc2c1-c1ccccc1C2=O`, the “activity change, positive = activation” value was 3.82%.

On to `O=[N+]([O-])c1ccc(F)cc1F`, for which the Potency was 29.2 µM (active).

Turning to `Cc1ccc2c(c1)sc(=NC(=O)C1CC1)n2C`, the Potency was 18.4 µM (active).

For the compound `CCCCN(c1nc2ccccc2nc1Cl)S(=O)(=O)c1ccc(C)cc1`, the Potency is 26 µM (active).

`COc1cc(/C=C2\CCOC2=O)cc(OC)c1OC`: the “activity change, positive = activation” value is -2.08%.

Regarding `CCOC(=O)c1ccccc1NC(=O)c1ccc2nc[nH]c2c1`, the “activity change, positive = activation” value was 1.2%.

For the compound `O=C1CN(C(=O)NCC(=O)N[C@H](C(=O)O)c2ccccc2)c2ccccc2N1`, the “activity change, positive = activation” value was -3.5%.

Take `COc1ccc(OC)c(C2CC(c3ccccc3)=NN2C(=S)Nc2ccccc2)c1` (stereo unspecified): the “activity change, positive = activation” value is 12.6%.

In the case of `Cc1nn(CC(=O)N(C)Cc2ccc(F)cc2)c(C)c1[N+](=O)[O-]`, the “activity change, positive = activation” value is -3.5%.

Regarding `C=Cc1c(C)c2cc3[nH]c(cc4nc(cc5nc(cc1[nH]2)C(C)=C5CCC(=O)O)C(CCC(=O)O)=C4C)c(C)c3C=C`, the “activity change, positive = activation” value is 21.5%.

As for `CC1Cc2ccccc2N1C(=O)CSc1nnnn1-c1ccc2c(c1)OCCO2` (stereo unspecified), the “activity change, positive = activation” value is -0.35%.

For the compound `CCOC(=O)NC(C(Cl)(Cl)Cl)S(=O)(=O)c1ccccc1` (stereo unspecified), the Potency was 41.2 µM (active).

`C=CCC(CC)C(=O)NC(=O)N1CCCc2ccccc21` (stereo unspecified): the “activity change, positive = activation” value is 1.61%.

For the compound `COc1cccc(CN(C)CC(=O)NCc2ccc(F)cc2)c1OC`, the “activity change, positive = activation” value is 5.21%.

Take `CN(C)C(=O)c1nc2ccc(Cl)cn2c1CNCc1cccc(OC(F)(F)F)c1`: the “activity change, positive = activation” value is 6.64%.

As to `CC(O)[C@H]1CNC(=O)C(=O)N1CC1(c2ccccc2)CC1` (stereo partly specified), the “activity change, positive = activation” value is 3.82%.

As for `CCC(C)NC(=O)c1cn(CCOC)c(=O)c2c1c1ccccc1n2C` (stereo unspecified), the “activity change, positive = activation” value was -18.9%.

As for `COC(=O)c1cccc2c1-c1ccccc1/C2=N\NC(N)=O`, the “activity change, positive = activation” value is 14.2%.

In the case of `O=c1c(-c2ccc(Cl)cc2)c[nH]n1-c1ccccc1`, the “activity change, positive = activation” value is 2.43%.

For the compound `CC(C)NC(=O)c1ccc(COc2ccc(C(C)(C)C)cc2)o1`, the “activity change, positive = activation” value is 15.3%.

Take `CCn1c(SCc2cccc(F)c2)nnc1-c1ccncc1`: the “activity change, positive = activation” value was -1.39%.
